Screening data deposited in PubChem by National Center for Advancing Translational Sciences (NCATS).
TRPML1 inh: qHTS for Inhibitors of the Human Mucolipin Transient Receptor Potential 1 (TRPML1); Mucolipin-1 (Homo sapiens), Q9GZU1; TRPML1-inducible cells, Ca2+ dye fluorescence, FDSS; hits give low values; inhibition of EC80 agonist-evoked calcium signal; activity change, negative = inhibition, % (test concentration not listed); actives 0.02% (n = 390,000); in the data active = activity change below about -50%; inconclusive = between about -30% and that limit;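 also: stimulus is agonist 54-4 at its EC80 concentration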
Target sequence (Q9GZU1 whole entry, looked up): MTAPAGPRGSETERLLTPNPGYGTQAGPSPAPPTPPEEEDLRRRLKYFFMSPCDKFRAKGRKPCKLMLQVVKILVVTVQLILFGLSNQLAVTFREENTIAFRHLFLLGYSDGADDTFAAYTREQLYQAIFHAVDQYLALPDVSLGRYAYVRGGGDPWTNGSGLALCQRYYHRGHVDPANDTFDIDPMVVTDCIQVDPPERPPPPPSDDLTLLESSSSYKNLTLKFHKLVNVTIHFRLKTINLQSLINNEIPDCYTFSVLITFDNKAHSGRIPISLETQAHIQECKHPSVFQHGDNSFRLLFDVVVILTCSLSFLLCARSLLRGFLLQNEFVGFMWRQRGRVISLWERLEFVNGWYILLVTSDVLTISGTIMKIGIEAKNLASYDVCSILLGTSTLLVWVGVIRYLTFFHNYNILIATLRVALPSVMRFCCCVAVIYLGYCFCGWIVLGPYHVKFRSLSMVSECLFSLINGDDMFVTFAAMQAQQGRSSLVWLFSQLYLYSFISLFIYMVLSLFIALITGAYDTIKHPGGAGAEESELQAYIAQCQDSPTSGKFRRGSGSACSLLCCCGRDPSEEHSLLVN
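Calcium fluorescence in TRPML1-DL cells induced overnight with Tet: a 110 s read after compound pin addition, then a 110 s antagonist read after challenge with 54-4 at 4 uM final (EC80).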
DRD3 agonist: qHTS of D3 Dopamine Receptor Agonist: qHTS | D3R DiscoveRx beta-arrestin cells, luminescence, 90 min | max activation, % | actives 0.58% (n = 410,000); in the data active = max activation above about 30%
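Cells at 1500/well, incubated overnight, then treated with pinned compounds (dopamine as control) for 90 min at 37 degrees C. DiscoveRx reagent added for 30 - 60 minutes at room temperature; luminescence read.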
D3 antag: qHTS of D3 Dopamine Receptor Antagonist: qHTS. actives 2.5% (n = 360,000). max response, negative = inhibition, %. D3R cells, DiscoveRx beta-arrestin luminescence, antagonist mode; hits give low values. D(3) dopamine receptor (Homo sapiens), P35462; in the data active = max response below about -50%; inconclusive = no clear call, values can overlap the other calls
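Cells plated overnight at 1500 cells/well, then exposed to library compounds with dopamine controls for 90 minutes at 37 degrees C. DiscoveRx reagent added for 30–60 minutes at room temperature; luminescence read, quantitative HTS format.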
TRPML1 ag: qHTS for Agonists of the Human Mucolipin Transient Receptor Potential 1 (TRPML1); Mucolipin-1 (Homo sapiens), Q9GZU1; TRPML1-expressing cells, Ca2+ dye fluorescence, FDSS; activation, % (no concentration beside the values); actives 0.12% (n = 410,000); AID 624414, 2012; in the data active = activation above about 50%; inconclusive = mostly about 30% to 49%
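Tetracycline-induced TRPML1-DL cells are seeded and incubated overnight before loading with a no-wash Ca2+ dye and quencher. Agonist activity is taken from the 110 s fluorescence read following compound pin-transfer on an FDSS, before EC80 54-4 challenge.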
A number is an active result; 0 = inactive; ? = inconclusive; - = not tested or not shown; + = active, no number. Sampled rows, rich in hits. Any-hit rate of the full collection: about 2.9%.

SMILES	TRPML1 inh	DRD3 agonist	D3 antag	TRPML1 ag
O=C(Cc1cccc([N+](=O)[O-])c1)Nc1ccc(C(=O)N2CCOCC2)cc1	0	0	0	0
CC1=Nc2ccccc2/C1=C/c1sc(=N)n(-c2nccs2)c1O	0	0	-96	0
Cc1ccn2c(Nc3ccccc3C)c(-c3ccccn3)nc2c1	0	0	-59.4	0
CN1CCN(c2ncc3c(n2)CCN(Cc2ccccc2Cl)C3)CC1	0	0	-	0
C=CCn1c(N)cc(=O)nc1SCC(=O)N1CCN(c2ccc(F)cc2)CC1	0	0	-153.0	0
Cc1ccccc1C(=O)NNC(=S)NC(=O)c1ccc(Cl)cc1Cl	0	0	0	0
CCN(CC)C(=O)[C@H]1CC(CC(=O)NCCc2ccccn2)C(=O)N2CCc3c([nH]c4ccc(OC)cc34)[C@]12C (stereo not given in full)	0	0	0	0
CCOC(=O)C1CCCN(Cc2ccccc2Cl)C1 (stereo not given)	0	0	0	0
COc1ccc(OC)c(/C=C2\Cc3ccccc3C2=O)c1	-	-	-	0
Cc1ccccc1NC(=O)Nc1nc(C(N)C2CCCCC2)cs1 (stereo not given)	-	0	-84	0
Cn1c(=O)c2c(ncn2CC(=O)Nc2nc(-c3ccccc3Cl)cs2)n(C)c1=O	0	32	0	0
c1ccc(N2CCN(Cc3nnc(-c4ccc5c(c4)OCO5)o3)CC2)cc1	0	37	-	0
COc1ccccc1/C=C/CN1CCCC(CO)(Cc2cccc(Cl)c2)C1 (stereo not given)	0	0	-59	0
O=C1C=CC(=O)N1c1ccc2c(c1)Cc1cc(F)ccc1-2	0	0	0	0
c1ccc(-c2nnc(CN3CCN(C(c4ccccc4)c4ccccc4)CC3)o2)cc1	0	0	-56	0
Cc1ccc(NC(=O)/C(C#N)=C/c2ccc(-c3ccc(Cl)c(C(=O)O)c3)o2)cc1C	0	0	-	0
Cn1c(C(=O)NCCCN2CCN(c3ccc(F)cc3)CC2)cc2c(=O)n(C)c3ccccc3c21	0	0	-84.0	0
O=[N+]([O-])c1ccc(S(=O)(=O)NCC(c2ccco2)N2CCc3ccccc3C2)cc1 (stereo not given)	0	0	-57.1	0
CCOC(=O)c1c(C)oc2cc(Br)c(OC(C)C(=O)OCC)cc12 (stereo not given)	0	0	0	0
CCOC(=O)CN1C(C(=O)c2ccccc2)=C(OC(=O)c2ccccc2)c2ccccc2S1(=O)=O	0	49.5	-	0
CCOc1ccc(NC(=O)CC2C(=O)N(c3ccccc3)C(=O)N2Cc2ccc3c(c2)OCO3)cc1 (stereo not given)	0	0	-	0
CCN1C(=O)c2ccccc2S(=O)c2ccc(C(=O)NCc3ccc(C)cc3)cc21 (stereo not given)	0	0	-	0
S=c1nc(-c2cc(Cl)cc(Cl)c2)[nH][nH]1	0	0	?	0
NC1[C@H]2CN(c3nc4c(cc3F)c(=O)c(C(=O)O)cn4-c3ccc(F)cc3F)C[C@@H]12 (stereo not given in full)	-	0	-	-
CCOC(=O)c1ccc(CC(=O)c2ccc(O)cc2O)o1	0	32	0	0
SMILES	TRPML1 inh	DRD3 agonist	D3 antag	TRPML1 ag
C[n+]1ccnc2ccccc21	-	-	-	0
COCCNS(=O)(=O)c1ccc2c(c1)C(=O)c1cc(S(=O)(=O)NCCOC)ccc1-2	0	0	0	0
O=C(Nc1ccc(F)c(F)c1)c1cnn2c1NC(=C1CC1)C=C2C(F)F	-	-	-	0
CN(C)c1ccc(/C=C/c2c3c(nc4ccccc24)CCCC3)cc1	-	-	-	0
O=C(/C=C/c1ccncc1)c1ccc2c(c1)OCCO2	0	0	-54	0
COc1ccc(Cl)cc1C(=O)NCC(c1ccco1)N1CCCC1 (stereo not given)	0	0	-81	0
O=C(/C=C/c1ccccc1)c1ccc2c(c1)OCO2	0	0	0	0
COc1ccc(-c2onc(C)c2C)cc1S(=O)(=O)Nc1cc(Cl)ccc1C	0	0	-	0
O=C(CCN1CCCCCC1)Nc1cccc(Cl)c1	0	0	-142.8	0
O=C1c2cc(S(=O)(=O)NCCCO)ccc2-c2ccc(S(=O)(=O)NCCCO)cc21	0	0	-50.8	0
CC(C)(C)NCCOc1ccc(Br)cc1	0	0	-51.6	0
COc1ccc(N2CCN(CC(O)COc3cc(C)cc(C)c3)CC2)cc1 (stereo not given)	0	0	0	0
Cc1ccccc1-c1nnc(CN2CCC(C)CC2)o1	0	0	?	0
COc1ccc(-c2n[nH]c(=S)n2C2CCCCC2)cc1	0	0	0	0
CC(=O)N[C@@H]1C(O[C@H]2O[C@H](C(=O)O)C(O)[C@H](O)[C@H]2O)[C@H](O)[C@@H](CO)O[C@H]1O[C@@H]1C(C(=O)O)O[C@@H](O[C@H]2[C@H](O)[C@@H](CO)OC(O)[C@@H]2NC(C)=O)[C@H](O)[C@H]1O (stereo not given in full)	-	0	-	-
Cc1cc(C)cc(C(O)c2ncc(-c3ccc4ccccc4c3)[nH]2)c1 (stereo not given)	-	0	-55.9	0
COc1ccc(N[C@@H]2CCN3C(=O)c4ccccc4[C@@H]3C[C@H]2O)cc1	0	0	0	0
COc1cc(C=Nc2cccc(C)c2)c(O)c([N+](=O)[O-])c1	0	0	-92.3	0
O=C(CN1C(=O)CSc2ccc(S(=O)(=O)N3CCOCC3)cc21)NCCCN1CCOCC1	0	0	0	0
COc1ccc(C(=O)Nn2c(SCC(=O)c3ccccc3)nc3ccccc3c2=O)cc1	0	0	0	0
COC(=O)C(NC(=O)c1ccccc1C)(Nc1ncc(S(=O)(=O)c2ccc([N+](=O)[O-])cc2)s1)C(F)(F)F (stereo not given)	0	0	-77	0
CN(C)c1ccc(/C=C/C(=O)c2ccc3c(c2)OCO3)cc1	0	0	0	84
O=C(c1ccc2c(=O)n(CCc3ccccc3)c(=O)[nH]c2c1)N1CCN(C(=O)c2ccco2)CC1	-	-	-	0
COc1ccc(C(=O)C2CCN(CC(=O)Nc3ccc(C)cc3)CC2)cc1	0	0	-113	0
O=c1cc(CN2CCN(c3ccccc3F)CC2)c2cc3c(cc2o1)CCCC3	0	0	-61.9	0
SMILES	TRPML1 inh	DRD3 agonist	D3 antag	TRPML1 ag
COc1ccc(S(=O)(=O)NC2CCCCC2)cc1C(=O)N1CCCCC1	0	0	-65.9	0
Cc1ccc(C(=O)NCC(=O)OCC(=O)c2ccc(C)c([N+](=O)[O-])c2)cc1	0	0	0	0
O=C1Oc2ccccc2C(=O)/C1=C/N1CCN(c2ccccc2F)CC1	0	0	-59	0
Cc1cc(Cl)cc(C)c1OCCOCCNCc1ccccc1	0	0	-80	0
CN(C)CCCNC(=O)C[C@H]1C[C@H](C(=O)N2CCOCC2)[C@@]2(C)c3[nH]c4cc(-c5ccco5)ccc4c3CCN2C1=O	?	0	0	0
CCc1ccc(NC(=S)NCC2CCCN2CC)cc1 (stereo not given)	0	0	-75	0
O=C(CN1CCCC1)Nc1ccc(F)c(Cl)c1	0	0	0	0
Cc1cc(C(=O)COC(=O)c2ccc(O)cc2O)c(C)n1-c1ccccc1	0	0	0	0
Cc1cnc(CN(C)C(=O)c2ccc3oc(Cc4ccc(Cl)cc4)nc3c2)[nH]1	0	0	-56.9	0
CC1(Oc2cccc(F)c2)CCN(Cc2ccc3ccccc3c2)C1 (stereo not given)	-	0	-117	0
Cc1ccc(Cl)cc1-n1ncc2c(N3CCN(Cc4ccccc4)CC3)ncnc21	0	0	-	0
